# Test results from the supplement of paper PMC4466140.
# Columns and labels:
# Test in all cases: SPOT peptide array binding signal intensity (averaged, normalized) (arbitrary units (background-subtracted, floor 0; scale differs between SH3 domains)); higher = stronger binding of the SH3 domain to the peptide
# [1] = target: AgAbp1
# Method: (§1)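 GST-tagged SH3 domains from S. cerevisiae (Sc), A. gossypii (Ag), C. albicans (Ca) and S. pombe (Sp) were incubated at 10 ug/ml overnight at 4 C on cellulose SPOT membranes carrying 292 synthetic 15-mer peptides mined from the S. cerevisiae proteome (cysteines replaced by serines). Binding was detected with anti-GST antibody, HRP secondary and chemiluminescence, quantified with Genespotter, and reported as normalized spot intensities averaged over biological replicates.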
# [2] = target: AgBbc1
# Method: as §1
# [3] = target: AgBem1-D1
# Method: as §1
# [4] = target: AgBzz1-D1
# Method: as §1
# [5] = target: AgBzz1-D2
# Method: as §1
# [6] = target: AgCyk3
# Method: as §1
# [7] = target: AgFus1
# Method: as §1
# [8] = target: AgHof1
# Method: as §1
# [9] = target: AgHse1
# Method: as §1
# [10] = target: AgLsb1
# Method: as §1
# [11] = target: AgLsb4
# Method: as §1
# [12] = target: AgMyo5
# Method: as §1
# [13] = target: AgNbp2
# Method: as §1
# [14] = target: AgRvs167
# Method: as §1
# [15] = target: AgSho1
# Method: as §1
# [16] = target: AgSla1-D1-D2
# Method: as §1
# [17] = target: AgSla1-D3
# Method: as §1
# [18] = target: CaAbp1-D1
# Method: as §1
# [19] = target: CaAbp1-D2
# Method: as §1
# [20] = target: CaBbc1
# Method: as §1
# [21] = target: CaBem1-D1
# Method: as §1
# [22] = target: CaBzz1-D1
# Method: as §1
# [23] = target: CaBzz1-D2
# Method: as §1
# [24] = target: CaCyk3
# Method: as §1
# [25] = target: CaFus1
# Method: as §1
# [26] = target: CaHof1
# Method: as §1
# [27] = target: CaHse1
# Method: as §1
# [28] = target: CaLsb1
# Method: as §1
# [29] = target: CaLsb4
# Method: as §1
# [30] = target: CaMyo5
# Method: as §1
# [31] = target: CaNbp2
# Method: as §1
# [32] = target: CaRvs167
# Method: as §1
# [33] = target: CaRvs167-3
# Method: as §1
# [34] = target: CaSho1
# Method: as §1
# [35] = target: CaSla1-D1-D2
# Method: as §1
# [36] = target: CaSla1-D3
# Method: as §1
# [37] = target: ScAbp1
# Method: as §1
# [38] = target: ScBbc1
# Method: as §1
# [39] = target: ScBem1-D1
# Method: as §1
# [40] = target: ScBzz1-D1
# Method: as §1
# [41] = target: ScBzz1-D2
# Method: as §1
# [42] = target: ScCyk3
# Method: as §1
# [43] = target: ScFus1
# Method: as §1
# [44] = target: ScHof1
# Method: as §1
# [45] = target: ScHse1
# Method: as §1
# [46] = target: ScLsb1
# Method: as §1
# [47] = target: ScLsb2
# Method: as §1
# [48] = target: ScLsb3
# Method: as §1
# [49] = target: ScLsb4
# Method: as §1
# [50] = target: ScMyo3
# Method: as §1
# [51] = target: ScMyo5
# Method: as §1
# [52] = target: ScNbp2
# Method: as §1
# [53] = target: ScPex13
# Method: as §1
# [54] = target: ScRvs167
# Method: as §1
# [55] = target: ScSho1
# Method: as §1
# [56] = target: ScSla1-D1-D2
# Method: as §1
# [57] = target: ScSla1-D3
# Method: as §1
# [58] = target: SpAbp1-D1
# Method: as §1
# [59] = target: SpBbc1
# Method: as §1
# [60] = target: SpBzz1-D1
# Method: as §1
# [61] = target: SpBzz1-D2
# Method: as §1
# [62] = target: SpCyk3
# Method: as §1
# [63] = target: SpHof1
# Method: as §1
# [64] = target: SpHof1-2
# Method: as §1
# [65] = target: SpHof1-3
# Method: as §1
# [66] = target: SpHse1
# Method: as §1
# [67] = target: SpLsb1
# Method: as §1
# [68] = target: SpLsb4
# Method: as §1
# [69] = target: SpMyo1
# Method: as §1
# [70] = target: SpNbp2
# Method: as §1
# [71] = target: SpPex13
# Method: as §1
# [72] = target: SpRvs167
# Method: as §1
# [73] = target: SpSla1-D1-D2
# Method: as §1
# [74] = target: SpSla1-D3
# Method: as §1
binder,measurement,setting,value
LSKRLPLRFPEHTSS,SPOT peptide array binding signal intensity,[1],48
same,SPOT peptide array binding signal intensity,[2],5.5
same,SPOT peptide array binding signal intensity,[3],≤ 0
same,SPOT peptide array binding signal intensity,[4],9
same,SPOT peptide array binding signal intensity,[5],17
same,SPOT peptide array binding signal intensity,[6],≤ 0
same,SPOT peptide array binding signal intensity,[7],102
same,SPOT peptide array binding signal intensity,[8],67.5
same,SPOT peptide array binding signal intensity,[9],234
same,SPOT peptide array binding signal intensity,[10],5.5
same,SPOT peptide array binding signal intensity,[11],53.5
same,SPOT peptide array binding signal intensity,[12],≤ 0
same,SPOT peptide array binding signal intensity,[13],10
same,SPOT peptide array binding signal intensity,[14],1.33
same,SPOT peptide array binding signal intensity,[15],17
same,SPOT peptide array binding signal intensity,[16],2
same,SPOT peptide array binding signal intensity,[17],≤ 0
same,SPOT peptide array binding signal intensity,[18],462
same,SPOT peptide array binding signal intensity,[19],220
same,SPOT peptide array binding signal intensity,[20],27.2
same,SPOT peptide array binding signal intensity,[21],10
same,SPOT peptide array binding signal intensity,[22],22
same,SPOT peptide array binding signal intensity,[23],60.8
same,SPOT peptide array binding signal intensity,[24],4
same,SPOT peptide array binding signal intensity,[25],402
same,SPOT peptide array binding signal intensity,[26],0.75
same,SPOT peptide array binding signal intensity,[27],81
same,SPOT peptide array binding signal intensity,[28],1
same,SPOT peptide array binding signal intensity,[29],136
same,SPOT peptide array binding signal intensity,[30],≤ 0
same,SPOT peptide array binding signal intensity,[31],63.5
same,SPOT peptide array binding signal intensity,[32],15.2
same,SPOT peptide array binding signal intensity,[33],15.8
same,SPOT peptide array binding signal intensity,[34],212
same,SPOT peptide array binding signal intensity,[35],≤ 0
same,SPOT peptide array binding signal intensity,[36],1
same,SPOT peptide array binding signal intensity,[37],63.5
same,SPOT peptide array binding signal intensity,[38],≤ 0
same,SPOT peptide array binding signal intensity,[39],23.5
same,SPOT peptide array binding signal intensity,[40],10.5
same,SPOT peptide array binding signal intensity,[41],17
same,SPOT peptide array binding signal intensity,[42],61
same,SPOT peptide array binding signal intensity,[43],81
same,SPOT peptide array binding signal intensity,[44],4.25
same,SPOT peptide array binding signal intensity,[45],532
same,SPOT peptide array binding signal intensity,[46],4
same,SPOT peptide array binding signal intensity,[47],≤ 0
same,SPOT peptide array binding signal intensity,[48],492
same,SPOT peptide array binding signal intensity,[49],10.5
same,SPOT peptide array binding signal intensity,[50],≤ 0
same,SPOT peptide array binding signal intensity,[51],≤ 0
same,SPOT peptide array binding signal intensity,[52],50
same,SPOT peptide array binding signal intensity,[53],≤ 0
same,SPOT peptide array binding signal intensity,[54],231
same,SPOT peptide array binding signal intensity,[55],952
same,SPOT peptide array binding signal intensity,[56],6
same,SPOT peptide array binding signal intensity,[57],4.75
same,SPOT peptide array binding signal intensity,[58],228
same,SPOT peptide array binding signal intensity,[59],1.5
same,SPOT peptide array binding signal intensity,[60],132
RLPAPPPPPRRGPAP,SPOT peptide array binding signal intensity,[31],63.5
same,SPOT peptide array binding signal intensity,[32],223
same,SPOT peptide array binding signal intensity,[33],9.25
same,SPOT peptide array binding signal intensity,[34],11
same,SPOT peptide array binding signal intensity,[35],2140
same,SPOT peptide array binding signal intensity,[36],20.2
same,SPOT peptide array binding signal intensity,[37],53
same,SPOT peptide array binding signal intensity,[38],198
same,SPOT peptide array binding signal intensity,[39],3.5
same,SPOT peptide array binding signal intensity,[40],222
same,SPOT peptide array binding signal intensity,[41],47.5
same,SPOT peptide array binding signal intensity,[42],5
same,SPOT peptide array binding signal intensity,[43],≤ 0
same,SPOT peptide array binding signal intensity,[44],175
same,SPOT peptide array binding signal intensity,[45],173
same,SPOT peptide array binding signal intensity,[46],27.2
same,SPOT peptide array binding signal intensity,[47],5.5
same,SPOT peptide array binding signal intensity,[48],832
same,SPOT peptide array binding signal intensity,[49],413
same,SPOT peptide array binding signal intensity,[50],881
same,SPOT peptide array binding signal intensity,[51],795
same,SPOT peptide array binding signal intensity,[52],30.5
same,SPOT peptide array binding signal intensity,[53],502
same,SPOT peptide array binding signal intensity,[54],795
same,SPOT peptide array binding signal intensity,[55],188
same,SPOT peptide array binding signal intensity,[56],3480
same,SPOT peptide array binding signal intensity,[57],3.5
same,SPOT peptide array binding signal intensity,[58],69
same,SPOT peptide array binding signal intensity,[59],20
same,SPOT peptide array binding signal intensity,[60],4030
same,SPOT peptide array binding signal intensity,[61],64.8
same,SPOT peptide array binding signal intensity,[62],57
same,SPOT peptide array binding signal intensity,[63],115
same,SPOT peptide array binding signal intensity,[64],166
same,SPOT peptide array binding signal intensity,[65],1070
same,SPOT peptide array binding signal intensity,[66],2.25
same,SPOT peptide array binding signal intensity,[67],12.2
same,SPOT peptide array binding signal intensity,[68],1800
same,SPOT peptide array binding signal intensity,[69],510
same,SPOT peptide array binding signal intensity,[70],12
same,SPOT peptide array binding signal intensity,[71],≤ 0
same,SPOT peptide array binding signal intensity,[72],1170
same,SPOT peptide array binding signal intensity,[73],339
same,SPOT peptide array binding signal intensity,[74],≤ 0
